Shiga toxin inh = blocks Shiga toxin action in Vero cells; hit rate 9.2% among 290,000; inhibition, % at 38.7 µM; Vero cells, Shiga toxin protein synthesis inhibition reporter; in the data active = inhibition mostly above about 28%, no sharp cut-off; inactive = mostly below about 43%; note: 0% is about no effect
NS1 inh = blocks influenza NS1 protein function; Potency, µM (titrated, usually from 46.1 µM), for inactives: at the highest dose activity, positive = more growth; hit rate 0.4% among 270,000; calls by dose curve; note: potency is the fitted concentration of half-maximal effect; actives are rising curves; nearly all actives have a fitted effect of over 50% in size
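A cell-based growth assay was used: compounds that relieve NS1-induced slow growth of budding yeast raise OD600. Assay medium was yeast nitrogen base with ammonium sulphate and -URA supplement, pH 6.0, with 2% galactose.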
Pf growth 48h = P. falciparum growth inhibition at 48 hours (one generation) | hit rate 5.9% among 310,000 | P. falciparum luciferase growth in erythrocytes, 48 h | Potency, µM (series often up to 28.7 µM), for the others: at the top dose activity change, negative = inhibition, most hits filed as inhibitors; note: potency is the fitted concentration of half-maximal effect; % is set by controls: 0 for no effect and ±100 for the full control effect
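Cell-based growth assay: transgenic P. falciparum expressing firefly luciferase, cultured in red cells within RPMI 1640 containing 0.5% w/v Albumax, 24 mM bicarbonate and gentamycin. A drop in luciferase activity indicates inhibition.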
FBPA Giardia inh = blocks Giardia fructose-bisphosphate aldolase activity; A8B2U2; purified Giardia FBPA; Potency, µM (titrated, usually from 59.6 µM), inactives show top-dose activity, negative = inhibition, actives largely listed as inhibitors; hit rate 0.71% among 290,000; note: potency is the fitted concentration of half-maximal effect; % is set by controls: 0 for no effect and ±100 for the full control effect; nearly all actives have a fitted effect of over 55% in size
Target sequence (A8B2U2 whole entry, looked up): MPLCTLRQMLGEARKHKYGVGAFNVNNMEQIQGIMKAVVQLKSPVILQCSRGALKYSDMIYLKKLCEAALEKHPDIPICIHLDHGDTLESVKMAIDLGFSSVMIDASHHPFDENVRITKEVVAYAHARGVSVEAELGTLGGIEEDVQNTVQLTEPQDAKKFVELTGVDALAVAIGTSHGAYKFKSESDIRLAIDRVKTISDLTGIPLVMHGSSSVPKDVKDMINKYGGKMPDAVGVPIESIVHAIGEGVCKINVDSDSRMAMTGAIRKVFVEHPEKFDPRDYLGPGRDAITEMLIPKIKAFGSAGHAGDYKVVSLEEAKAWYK
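40 nM FBPA preincubated 10 min at RT with compound (up to 57.5 uM final), then substrate plus GAPDH/TPI/NAD/arsenate coupling and diaphorase/resazurin added. Fluorescence read after 20 min at RT, 525/598 nm.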
CHX counter = counter-screen hit for Shiga toxin inhibitors, cycloheximide; max response, %; hit rate 12% among 300,000; cell reporter, cycloheximide protein synthesis inhibition counterscreen; in the data active = max response mostly above about 13%, no sharp cut-off; inactive = mostly below about 14%; note: read at 38.3 µM for the half of the compounds with a filed dose; 0% is about no effect
Pf growth 96h = P. falciparum growth inhibition at 96 hours. P. falciparum luciferase reporter growth, 96 h. Potency, µM (top dose mostly 28.7 µM), for the others: at the top dose activity change, negative = inhibition, most hits filed as inhibitors. hit rate 6.9% among 320,000. AID 504834; note: potency is the fitted concentration of half-maximal effect; % is set by controls: 0 for no effect and ±100 for the full control effect
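Infected RBCs, 2% Hct / 0.05% parasitemia final; luciferase-reporter P. falciparum; cpd 96 h, 37 C, 5% CO2; luciferase detection reagent; luminescence.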
Numbers without * were called inactive; i = inactive; u = inconclusive; x = no result given; [ ] = dose if it differs, or a comment. Rows were chosen to be rich in hits. Some 21% of all compounds tested hit in one or more screens of this group. Unless noted, calls come from the whole dose curve; as a rule, active = well fitted curve in the direction sought with a large enough effect; inconclusive = small, poorly fitted or top-dose-only effect, or another doubt; inactive = no such curve, though single readings can be large; an effect the other way counts as inactive or inconclusive.

SMILES	Shiga toxin inh	NS1 inh	Pf growth 48h	FBPA Giardia inh	CHX counter	Pf growth 96h
CC(=O)C[C@H](O)[C@@H](NC(=O)OC(C)(C)C)C(C)C	x	x	x	0%[12.9 µM]	x	x
COc1ccc2oc(=O)c(C(=O)Nc3ccccc3O)cc2c1	46	-8%	59%	-2%	36*	60%
CC(=O)Nc1ccc(-c2nc3ccc(NC(C)=O)cc3o2)cc1	79*	0%	67%	0%	34*	35%
Cc1cccc(C(=O)O/N=C/c2ccc(Br)cc2)c1	88*	x	36%	-6%	44*	-4%
CCOC(=O)c1c(C)[nH]c(C(=O)OCC(=O)N2CCN(S(=O)(=O)c3ccc(C)cc3C)CC2)c1C	x	x	15µM*	x	x	7.4µM*
Cc1cccc(CSCCNC(=O)Nc2ccccc2)c1	25	-41%	u	-5%	12	38%
CC12C=C(/C=C/c3ccccc3)C(C)(C1)C(c1ccccc1)CC2=O (centres undefined)	x	x	x	-3%[12.9 µM]	x	x
COCc1cccc(C2=CC(=O)C[C@H](c3ccc(F)cc3)C2)c1	x	x	2.3µM*	x	x	u
CC1CCN(S(=O)(=O)c2ccc3c(c2)N(CC(=O)NCCCN2C(C)CCCC2C)C(=O)CO3)CC1 (centres undefined)	23	-3%	7%	x	-2	29%
C[C@@H]1C[C@H](OC(=O)c2ccccc2O)CC(C)(C)C1	x	x	x	-2%[21.7 µM]	x	x
O=C(Nc1ccccc1C(F)(F)F)c1ccc(CN2CCC(Cc3ccccc3)CC2)cc1	-13	-19%	13µM*	-4%	-2	10µM*
COc1cc(NC(=O)CCc2nnc3ccc(N4CCC(C)CC4)nn23)cc(OC)c1	2	4%	-16%	12%	10	1.9µM*
C/C(=N\NC(=O)c1ccc2c(c1)OCO2)c1ccc(C(=O)O)s1	54*	4%	33%	-4%	31*	u
COc1ccccc1C1=NC(c2ccc(F)cc2)N=C1C (centres undefined)	88*	x	126%	0%	28*	226%
CC(=O)OC[C@@H]1O[C@H](C/C=N\OC[C@@H](C)[C@H](OCc2ccccc2)C(C)C)C=C[C@@H]1OC(C)=O	x	x	x	2%[12.9 µM]	x	x
CC(C)C1N=C(c2ccc3c(c2)OCO3)CC(c2ccccc2O)N1 (centres undefined)	79*	-125%	u	-10%	39*	x
CCCOc1ccc(CCc2n[nH]c(=S)n2Cc2ccccc2)cc1	-12	11%	5.9µM*	-5%	-5	2%
CC1CC1C(=O)OCc1cc(=O)n2cc(Br)ccc2n1 (centres undefined)	117	-9%	71%	12%	29*	33%
CCOC(=O)C1CCCN(C(=O)c2ccc(S(=O)(=O)NCc3ccco3)cc2)C1 (centres undefined)	x	x	u	x	x	12µM*
O=S(=O)(NCCc1ccccc1)c1ccccc1Br	-5	x	x	-22%	1	x
CCOC(=O)c1sc(NC(=O)c2ccco2)nc1C	12	-14%	41%	0%	16	u
Cc1c2oc3c(C)ccc(C(=O)N[C@@H]4C(=O)N[C@H](C(C)C)C(=O)N5CCC[C@H]5C(=O)N(C)CC(=O)N(C)[C@@H](C(C)C)C(=O)O[C@@H]4C)c3nc-2c(C(=O)N[C@@H]2C(=O)N[C@H](C(C)C)C(=O)N3CCC[C@H]3C(=O)N(C)CC(=O)N(C)[C@@H](C(C)C)C(=O)O[C@@H]2C)c(N)c1=O	-6	x	0.0048µM*	u	1	0.0024µM*
O=C(NCCCCC(NC(=O)C1CCCCC1)C(=O)O)c1ccccc1 (centres undefined)	-16	-18%	u	6%	-2	8.3µM*
CN1/C(=C/C(=O)CSc2ccccc2C(=O)O)C(C)(C)c2ccccc21	-2	10%	-5%	23%	-2	44%
O=C(Nc1ccc(Br)cc1)C1OCCc2ccccc21 (centres undefined)	51*	-69%	u	-9%	18*	u
SMILES	Shiga toxin inh	NS1 inh	Pf growth 48h	FBPA Giardia inh	CHX counter	Pf growth 96h
Fc1ccccc1-c1nc(-c2ccncc2)no1	41*	-7%	172%	3%	24*	-23%
C=CCCO[C@@H]1O[C@@H](C)[C@H](O)C[C@H]1O	x	x	26%	x	x	23%
O=C(O)/C=C/C(=O)Nc1ccc(S(=O)(=O)Nc2nccs2)cc1	-3	1%	41%	u	-3	1.7µM*
C=CCNC(=O)c1ccc2nc(-c3ccccc3)c(-c3ccccc3)nc2c1	16	-16%	u	x	-5	u
CC(C)(C)c1ccc(C(=O)NCC(=O)OCC(=O)Nc2ccc3c(c2)OCCO3)cc1	16	-12%	32%	-1%	12*	52%
CC(CNC(=O)CCc1nnc(CCC2CCCCC2)o1)c1ccccc1 (centres undefined)	38	-3%	-11%	3%	21*	0%
CCOc1ccc(N2C(=O)CC(N(Cc3ccco3)C(C)=O)C2=O)cc1 (centres undefined)	-2	4%	17%	-8%	0	u
O=C(NC(=S)N1CCN(C/C=C/c2ccccc2)CC1)c1ccc(F)cc1	14	-17%	10µM*	-22%	1	u
COCCN1CCN(C(=O)c2cc(COc3cncc(Cl)c3)on2)CC1	-7	-7%	10%	x	-2	-13%
CCc1cc2c(nc1CC)CCN(CC/C(C)=N/OC[C@@H](C)[C@H](OCc1ccccc1)C(C)C)C2	x	x	x	-1%[12.9 µM]	x	x
Cc1nn(-c2ccccc2)c(Cl)c1C(=O)NNC(=O)c1ccccc1O	x	x	u	x	x	-6%
c1cncc(-c2nn[nH]n2)c1	23	4%	3%	12%	0	-14%
COc1ccccc1CCc1nnc(CCC(=O)NC(C)Cc2cccnc2)o1 (centres undefined)	-13	-3%	12%	8%	2	-1%
CN(C)C(=O)C(OC(=O)c1ccc2ccccc2n1)c1ccccc1 (centres undefined)	-3	7%	9%	-1%	-1	10%
Cc1noc(C(=O)Nc2cccc(Cl)c2)c1Cl	60*	-2%	109%	-1%	33*	9.3µM*
O=C(O)c1ccc(N2CCCCS2(=O)=O)cc1	11	5%	13%	-1%	-3	8%
CN(C)C(=O)c1ccc(NC(=O)c2ccccc2SCC(=O)N2CCCC2)cc1	x	x	-5%	x	x	-18%
COc1cccc(/C=C/c2ccc3cccc(O)c3n2)c1	121*	-1%	52%	-8%	47*	24%
Cc1nn(-c2ccccc2)c(C)c1/C=N/n1cnnc1	-13	x	-9%	1%	-4	u
Cc1cc(Nc2ccc(Cl)cc2)nc(N)n1	63*	7%	u	-23%	68*	2.6µM*
CCOC(=O)c1sc(NC(=O)c2ccc(OC)cc2)nc1C	7	-2%	81%	0%	5	u
N#Cc1nc(Cc2cccc3ccccc23)oc1NCc1ccco1	-10	-88%	u	-7%	-4	u
CC(OC(=O)c1cccc(-n2cnnn2)c1)C(=O)NC1(C#N)CCCCC1 (centres undefined)	x	x	u	x	x	2%
COC(=O)c1ccc(S(=O)(=O)N2CCN(CCO)CC2)n1C	9	-3%	7%	4%	0	-9%
CCN1CCN(c2ccc(S(=O)(=O)N3CCCCC3)cc2NC(=O)/C=C/c2cc(OC)ccc2OC)CC1	9	16%	u	x	-5	u
CCCc1c(NC(=O)Nc2ccc(F)cc2)cnn1-c1ccccc1	45*	-1%	u	-4%	23*	u
Cn1nc(C(=O)Nc2cccnc2)c2ccccc2c1=O	-7	-5%	29%	1%	-3	x
